Experiments:
Type in all cases: functional
[1] = target: Solute carrier family 2, facilitated glucose transporter member 1 (Homo sapiens) (UniProt P11166); assay: ST_JUDE_LEISH: Cytotoxicity at 2uM final concentration against transgenic Leishmania Mexicana promastigotes LmGLUT1 that are glucose transport deficient and complemented with the human glucose transporter GLUT1. Activity is measured by DNA content using SYBR green in vitro
[2] = target: Hexose transporter 1 (Plasmodium falciparum) (UniProt O97467); assay: ST_JUDE_LEISH: Cytotoxicity at 2uM final concentration against transgenic Leishmania Mexicana promastigotes LmPfHT that are glucose transport deficient and complemented with the Plasmodium falciparum hexose transporter. Activity is measured by DNA content using SYBR green in vitro
[3] = target: Glucose transporter (Leishmania mexicana) (UniProt O61059); assay: ST_JUDE_LEISH: Cytotoxicity at 2uM final concentration against transgenic Leishmania Mexicana promastigotes LmGT2 that are glucose transport deficient and complemented with the L. Mexicana glucose transporter 2. Activity is measured by DNA content using SYBR green in vitro

Sequence of Solute carrier family 2, facilitated glucose transporter member 1 (Homo sapiens) (P11166 whole entry): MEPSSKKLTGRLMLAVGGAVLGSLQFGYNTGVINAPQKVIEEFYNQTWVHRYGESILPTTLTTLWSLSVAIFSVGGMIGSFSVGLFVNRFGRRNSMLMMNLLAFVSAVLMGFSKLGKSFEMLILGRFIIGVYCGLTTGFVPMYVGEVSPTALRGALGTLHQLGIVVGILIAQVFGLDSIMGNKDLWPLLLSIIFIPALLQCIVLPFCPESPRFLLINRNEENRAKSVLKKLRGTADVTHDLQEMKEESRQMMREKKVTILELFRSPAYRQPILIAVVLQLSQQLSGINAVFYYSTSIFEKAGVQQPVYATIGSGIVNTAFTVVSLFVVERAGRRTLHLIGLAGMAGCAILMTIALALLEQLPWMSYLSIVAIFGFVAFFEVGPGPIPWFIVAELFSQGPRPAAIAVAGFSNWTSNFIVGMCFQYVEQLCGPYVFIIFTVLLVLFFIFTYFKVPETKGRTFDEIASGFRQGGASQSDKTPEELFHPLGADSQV

Row | Compound | inhibition [1] [%] | inhibition [2] [%] | inhibition [3] [%]
1 | Cc1cccc2nc(-c3ccc(-c4cccc(CN5CCCC(O)C5)c4)s3)[nH]c12 (stereo not given) | 3.6 | 4.83 | 2.93
2 | Cc1ccc(Nc2nc(N/N=C/c3cc4c(cc3Br)OCO4)nc(Nc3ccc([N+](=O)[O-])cc3)n2)cc1C | 1.58 | 2.19 | 4.71
3 | CC(C)CCCC(C)(C)NC[C@@H](O)[C@H](Cc1ccccc1)NC(=O)c1cccc(CCC2CC2)c1 | 3.16 | 4.54 | 4.06
4 | CC1CN(Cc2ccc(-c3ccc(-c4nc5cc(F)ccc5[nH]4)s3)cc2)CC(C)O1 (stereo not given) | 5.96 | 4.68 | 3.99
5 | O=C(Cn1c2ccccc2c(=O)c2ccc(Cl)cc21)Nc1ccc(C(F)(F)F)cc1 | -0.52 | -1.32 | -1.59
6 | CCOc1ccc2nc3cc(NC(=O)c4ccco4)ccc3c(N)c2c1 | 3.66 | 3.27 | 2.78
7 | CCOC(=O)c1c(C)n(-c2ccccc2)c2ccc(O)cc12 | -0.44 | 2.67 | 0.95
8 | CN(C)CCCNCc1ccc(-c2ccc(CNCCc3ccccc3)cc2)cc1 | -0.43 | 0.15 | -0.49
9 | O=C(Nc1ccc(-c2ccccc2)cc1)Nc1ccc2c(c1)CCNCC2 | -2.5 | 0.46 | -3.69
10 | Fc1ccc2[nH]c3c(NCCN4CCCCC4)ncnc3c2c1 | -3.47 | -0.73 | -1.11
11 | CS(=O)(=O)CCNCc1nc(-c2ccc3c(=O)[nH]cnc3c2)cs1 | 18.2 | 48 | 31.5
12 | COc1ccc(C2(CNCC(O)c3cccc([N+](=O)[O-])c3)CCCC2)cc1OC (stereo not given) | 2.7 | 4.72 | 3.66
13 | CCCCCCN1CCCN(Cc2ccc(C(=O)Nc3ccc(F)c(F)c3)cc2)CC1 | 17.1 | 18.5 | 12.9
14 | CS(=O)(=O)Nc1cccc(-c2cnc3[nH]cc(-c4cccc(CN)c4)c3c2)c1 | 4.77 | 3.29 | 3.74
15 | CC(C)N1CCN(C(CN2CCN(CCCOc3cccc4ccccc34)CC2)c2ccc(F)cc2)CC1 (stereo not given) | -1.68 | 0.92 | 4.19
16 | COc1ccc(CNC(=O)Nc2cccc(-c3csc(NC(=N)N)n3)c2)cc1 | -2.22 | -0.98 | 1.03
17 | COc1ccc2nccc([C@@H](O)CN3CCC(NCc4cc5oc(=O)n(C)c5cc4F)CC3)c2c1 | 0.9 | 0.07 | 0.86
18 | CC(C)[C@H](NCC(=O)c1ccccc1)C(=O)O | -0.14 | 0.65 | -0.17

Row | Compound | inhibition [1] [%] | inhibition [2] [%] | inhibition [3] [%]
19 | Cc1cc(O)c(CN(C)Cc2ccc3c(c2)OCCO3)cc1C(C)C | 4.86 | 5.38 | 2.54
20 | O=C(NCCNc1ccnc2cc(Cl)ccc12)c1ccccc1F | -1.91 | 1.06 | -0.19
21 | Nc1nc2c(ncn2OC[C@H](CO)OCP(=O)(O)O)c(=O)[nH]1 | 0.43 | -1.69 | -1.85
22 | CCc1cc(Cc2cnc(N)nc2N)cc(CC)c1OC | 2.48 | 0.46 | -1.28
23 | CSc1ccc(NC(=O)Nc2cc(C)nc3ccccc23)cc1 | 10.3 | 10.8 | 10.3
24 | CO/C(=C\C=C\c1cc2cc(Cl)c(Cl)cc2[nH]1)C(=O)NC1CC2CCC(C1)N2C (stereo not given) | 0.15 | 1.93 | -1.99
25 | CC(O)C1CCCCN1C(=O)c1cccc(-c2ccc(-c3nc4cc(F)ccc4[nH]3)cc2)c1 (stereo not given) | 2.72 | 5.12 | 4.37
26 | CCNC(=O)Nc1cccc(-c2ccc(-c3nc4cccc(C)c4[nH]3)s2)c1 | 1.49 | 1.4 | 0.03
27 | CC(C)(C)c1ccc(NC(=O)c2cccc(CN3CCN(Cc4cccc(O)c4)CC3)c2)cc1 | 0.93 | -0.15 | 0.64
28 | O=C(NC1CCCCC1)C(c1cccs1)N(CCc1ccccc1)C(=O)c1ccco1 (stereo not given) | 1.57 | 1.89 | 0.46
29 | Cc1cc(N[C@@H](CC(C)C)C(=O)NC2CCCC2)nc(NCc2ccccc2C)n1 | 4.21 | 4.39 | 1.62
30 | COc1cc(F)c2ncc(Cl)c(CCN3CCC(NCc4ccc5c(c4)NC(=O)CO5)CC3)c2c1 | 7.29 | 7.51 | 2.39
31 | CCCn1c(O)nnc1SCC(=O)Nc1cc(Cl)ccc1Cl | -1.37 | -0.49 | -0.21
32 | O=C(/C=C/c1cccc(C(F)(F)F)c1)NCCCCCN1CCC(c2c[nH]c3ccccc23)CC1 | 4.06 | 3.58 | 1.4
33 | COc1ccc(NC(=O)c2ccc(Br)c(C)c2)cc1N1CCN(CCCCc2ccccc2)CC1 | 1.19 | 0.21 | 0.85
34 | CCCCNCc1ccc(-c2nc(CN(CCCn3ccnc3)C(=O)Nc3ccc(CC)cc3)cs2)cc1 | 7.74 | 6.29 | 6.91
35 | Cc1[nH]c(C)c(-c2ccc(-c3cccc(OC(F)(F)F)c3)nc2)c(=O)c1Cl | -1.57 | 0.86 | -0.63
